The values that follow come from paper PMC7862700, “An all-to-all approach to the identification of sequence-specific readers for epigenetic DNA modifications on cytosine”.

Assay in all cases: DAPPL (digital affinity profiling via proximity ligation, sequencing); 10 mM Tris-HCl pH 7.5, 50 mM NaCl, 1 mM DTT, 4% glycerol, room temperature, 30 min; GST-TFs on glutathione beads, 16-mer random dsDNA library, 0.1% formaldehyde crosslink after washing; high values mean tight binding
What all share (conditions): protein: recombinant; tags: N-terminal GST; dsDNA, one strand shown

Assay [1] addresses T1, ERF (Homo sapiens, UniProt P50548 1-548).
T1 sequence: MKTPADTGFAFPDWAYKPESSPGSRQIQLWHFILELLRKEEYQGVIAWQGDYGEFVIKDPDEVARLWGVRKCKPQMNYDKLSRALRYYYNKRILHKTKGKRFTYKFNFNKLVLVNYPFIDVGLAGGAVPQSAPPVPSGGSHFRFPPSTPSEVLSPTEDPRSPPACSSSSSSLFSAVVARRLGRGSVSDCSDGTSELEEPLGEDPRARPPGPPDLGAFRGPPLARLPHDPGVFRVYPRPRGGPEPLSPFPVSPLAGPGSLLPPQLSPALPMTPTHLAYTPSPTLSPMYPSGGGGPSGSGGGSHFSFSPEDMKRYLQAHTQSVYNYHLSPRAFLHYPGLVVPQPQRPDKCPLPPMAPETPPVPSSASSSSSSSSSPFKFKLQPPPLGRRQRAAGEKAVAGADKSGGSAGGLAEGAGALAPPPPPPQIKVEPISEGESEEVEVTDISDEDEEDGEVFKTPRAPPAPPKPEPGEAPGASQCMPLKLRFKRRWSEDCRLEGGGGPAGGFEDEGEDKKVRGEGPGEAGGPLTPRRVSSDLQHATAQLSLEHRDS
Summed up: (§1)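 Each value of binding signal is a hexamer's read frequency for a factor divided by the same hexamer's frequency in the tag-only sample. Barcoded, bead-captured GST fusions of human transcription factors made in yeast were pooled with that sample and incubated with 200 nmole of a random double-stranded 16-mer DNA library in Tris/NaCl/DTT/glycerol buffer at room temperature for 30 min. Washing, 0.1% formaldehyde crosslinking, proximity ligation, PCR and Illumina NextSeq500 sequencing followed.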

For assay [2], the target named is T2, ETV3L (Homo sapiens, UniProt Q6ZN32 1-361).
T2 sequence: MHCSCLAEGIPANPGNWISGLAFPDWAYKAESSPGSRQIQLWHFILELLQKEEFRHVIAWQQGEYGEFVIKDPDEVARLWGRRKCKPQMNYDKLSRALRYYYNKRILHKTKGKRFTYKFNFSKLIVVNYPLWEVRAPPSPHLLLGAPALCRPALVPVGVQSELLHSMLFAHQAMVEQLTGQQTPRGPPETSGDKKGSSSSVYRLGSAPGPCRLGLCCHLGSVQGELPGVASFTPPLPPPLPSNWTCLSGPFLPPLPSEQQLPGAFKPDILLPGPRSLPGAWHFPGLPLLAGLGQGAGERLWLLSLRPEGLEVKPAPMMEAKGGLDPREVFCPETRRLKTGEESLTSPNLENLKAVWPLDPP
An outline of the steps: as §1

Assay [3] concerns the target T3, ETS2 (Homo sapiens, UniProt P15036 1-469).
T3 sequence: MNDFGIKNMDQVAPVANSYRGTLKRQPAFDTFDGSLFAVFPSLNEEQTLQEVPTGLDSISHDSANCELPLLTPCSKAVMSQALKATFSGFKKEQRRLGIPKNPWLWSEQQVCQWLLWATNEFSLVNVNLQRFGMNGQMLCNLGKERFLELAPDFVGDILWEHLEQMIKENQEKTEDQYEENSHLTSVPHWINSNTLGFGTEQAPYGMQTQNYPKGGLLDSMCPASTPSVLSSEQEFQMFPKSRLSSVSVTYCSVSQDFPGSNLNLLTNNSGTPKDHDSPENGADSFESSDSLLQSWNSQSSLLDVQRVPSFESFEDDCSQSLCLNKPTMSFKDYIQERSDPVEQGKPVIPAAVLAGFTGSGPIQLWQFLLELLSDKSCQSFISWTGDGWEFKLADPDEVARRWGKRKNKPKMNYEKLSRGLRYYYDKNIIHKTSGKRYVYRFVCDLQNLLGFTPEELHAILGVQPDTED
Summed up: as §1

Assay [4] concerns the target T4, SPDEF (Homo sapiens, UniProt O95238 1-335).
T4 sequence: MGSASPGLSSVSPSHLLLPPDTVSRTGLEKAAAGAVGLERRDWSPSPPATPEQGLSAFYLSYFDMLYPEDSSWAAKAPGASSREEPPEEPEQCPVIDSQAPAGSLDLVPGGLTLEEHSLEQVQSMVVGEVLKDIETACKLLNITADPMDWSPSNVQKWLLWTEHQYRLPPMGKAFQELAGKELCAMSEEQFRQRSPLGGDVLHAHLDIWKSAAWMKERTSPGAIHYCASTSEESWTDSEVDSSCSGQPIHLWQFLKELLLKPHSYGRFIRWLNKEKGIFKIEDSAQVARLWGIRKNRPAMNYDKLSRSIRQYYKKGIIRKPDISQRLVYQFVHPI
Summed up: as §1

The target of assay [5] is T5, ETV7 (Homo sapiens, UniProt Q9Y603 1-341).
T5 sequence: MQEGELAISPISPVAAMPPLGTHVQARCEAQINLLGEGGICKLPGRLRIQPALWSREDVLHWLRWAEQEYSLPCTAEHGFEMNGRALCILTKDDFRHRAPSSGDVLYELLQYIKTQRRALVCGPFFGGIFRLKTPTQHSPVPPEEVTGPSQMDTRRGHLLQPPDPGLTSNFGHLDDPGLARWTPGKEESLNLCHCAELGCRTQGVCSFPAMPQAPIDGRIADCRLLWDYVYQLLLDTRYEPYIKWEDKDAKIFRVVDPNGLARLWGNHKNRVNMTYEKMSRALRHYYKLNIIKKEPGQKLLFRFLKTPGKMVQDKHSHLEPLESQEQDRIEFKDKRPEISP
An outline of the steps: as §1

Assay [6] addresses T6, ELF5 (Homo sapiens, UniProt Q9UKW6-2 1-255).
T6 sequence: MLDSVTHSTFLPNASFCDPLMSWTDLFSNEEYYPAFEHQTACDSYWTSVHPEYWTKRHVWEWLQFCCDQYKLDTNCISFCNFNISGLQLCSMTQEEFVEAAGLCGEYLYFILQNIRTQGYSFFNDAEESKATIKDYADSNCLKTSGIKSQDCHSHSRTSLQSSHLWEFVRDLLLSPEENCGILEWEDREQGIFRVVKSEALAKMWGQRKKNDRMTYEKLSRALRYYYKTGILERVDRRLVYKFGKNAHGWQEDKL
Summed up:
as §1

The target in assay [7] is T7, ETV3 (Homo sapiens, UniProt P41162-2 1-143).
T7 sequence: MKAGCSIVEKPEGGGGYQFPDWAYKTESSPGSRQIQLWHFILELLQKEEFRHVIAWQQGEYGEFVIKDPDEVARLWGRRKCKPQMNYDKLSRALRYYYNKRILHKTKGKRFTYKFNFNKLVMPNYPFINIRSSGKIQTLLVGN
An outline of the steps: as §1

The target of assay [8] is ETV6 (Homo sapiens, UniProt P41212 1-452). Summed up: as §1
Chain of ETV6 (P41212 whole entry): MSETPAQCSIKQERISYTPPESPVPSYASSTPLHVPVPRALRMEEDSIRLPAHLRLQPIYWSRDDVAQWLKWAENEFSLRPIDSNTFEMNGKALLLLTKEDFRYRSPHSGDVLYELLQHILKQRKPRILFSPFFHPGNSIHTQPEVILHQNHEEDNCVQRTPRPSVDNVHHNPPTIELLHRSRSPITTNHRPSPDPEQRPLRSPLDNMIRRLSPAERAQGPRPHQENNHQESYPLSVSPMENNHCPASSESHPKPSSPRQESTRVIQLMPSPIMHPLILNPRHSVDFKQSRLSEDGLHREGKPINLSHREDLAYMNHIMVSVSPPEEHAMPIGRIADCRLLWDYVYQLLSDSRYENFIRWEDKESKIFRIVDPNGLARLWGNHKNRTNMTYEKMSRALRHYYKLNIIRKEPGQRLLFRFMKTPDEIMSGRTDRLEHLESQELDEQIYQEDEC

As to AGTACA, the binding signal in assay [1] is 1.06 fold enrichment (6-mer frequency, TF over GST control); in assay [2] it was 1.09 fold enrichment (6-mer frequency, TF over GST control); in assay [3], 1.16 fold enrichment (6-mer frequency, TF over GST control); in assay [4], 1.31 fold enrichment (6-mer frequency, TF over GST control); in assay [5] it was 1.21 fold enrichment (6-mer frequency, TF over GST control); in assay [6], 1.17 fold enrichment (6-mer frequency, TF over GST control). In addition, the binding signal in assay [7] was 1.2 fold enrichment (6-mer frequency, TF over GST control); in assay [8], 1.24 fold enrichment (6-mer frequency, TF over GST control).
GGTAAT: the binding signal in assay [1] is 1.13 fold enrichment (6-mer frequency, TF over GST control); in assay [2] it was 1.06 fold enrichment (6-mer frequency, TF over GST control); in assay [3], 1.08 fold enrichment (6-mer frequency, TF over GST control); in assay [4] it was 1.11 fold enrichment (6-mer frequency, TF over GST control); in assay [5] it was 1.14 fold enrichment (6-mer frequency, TF over GST control); in assay [6] it was 1.16 fold enrichment (6-mer frequency, TF over GST control). For the same sequence, the binding signal is 1.06 fold enrichment (6-mer frequency, TF over GST control) in assay [7] and 1.16 fold enrichment (6-mer frequency, TF over GST control) in assay [8].
Turning to GAATAC, the binding signal in assay [1] is 1.11 fold enrichment (6-mer frequency, TF over GST control); in assay [2], 1.01 fold enrichment (6-mer frequency, TF over GST control); in assay [3], 1.02 fold enrichment (6-mer frequency, TF over GST control); in assay [4], 1 fold enrichment (6-mer frequency, TF over GST control); in assay [5], 1.01 fold enrichment (6-mer frequency, TF over GST control); in assay [6], 1.03 fold enrichment (6-mer frequency, TF over GST control). Besides, the binding signal in assay [7] is 1.07 fold enrichment (6-mer frequency, TF over GST control); in assay [8], 1.03 fold enrichment (6-mer frequency, TF over GST control).
For the sequence AAGTTG, the binding signal is 1.08 fold enrichment (6-mer frequency, TF over GST control) in assay [1]; 1.11 fold enrichment (6-mer frequency, TF over GST control) in assay [2]; 1.11 fold enrichment (6-mer frequency, TF over GST control) in assay [3]; 1.02 fold enrichment (6-mer frequency, TF over GST control) in assay [4]; 1.26 fold enrichment (6-mer frequency, TF over GST control) in assay [5]; 1.17 fold enrichment (6-mer frequency, TF over GST control) in assay [6]. Also, the binding signal in assay [7] was 1.07 fold enrichment (6-mer frequency, TF over GST control); in assay [8] it was 1.17 fold enrichment (6-mer frequency, TF over GST control).
For CGGCTA, the binding signal in assay [1] was 1.07 fold enrichment (6-mer frequency, TF over GST control); in assay [2] it was 1.19 fold enrichment (6-mer frequency, TF over GST control); in assay [3] it was 1.07 fold enrichment (6-mer frequency, TF over GST control); in assay [4], 1.25 fold enrichment (6-mer frequency, TF over GST control); in assay [5] it was 1.26 fold enrichment (6-mer frequency, TF over GST control); in assay [6], 1.19 fold enrichment (6-mer frequency, TF over GST control). Moreover, the binding signal was 1.12 fold enrichment (6-mer frequency, TF over GST control) in assay [7] and 1.27 fold enrichment (6-mer frequency, TF over GST control) in assay [8].
On to ATGGAA, for which the binding signal was 1.23 fold enrichment (6-mer frequency, TF over GST control) in assay [1]; 1.18 fold enrichment (6-mer frequency, TF over GST control) in assay [2]; 1.23 fold enrichment (6-mer frequency, TF over GST control) in assay [3]; 1.2 fold enrichment (6-mer frequency, TF over GST control) in assay [4]; 1.35 fold enrichment (6-mer frequency, TF over GST control) in assay [5]; 1.13 fold enrichment (6-mer frequency, TF over GST control) in assay [6]. The binding signal in assay [7] is 1.2 fold enrichment (6-mer frequency, TF over GST control); in assay [8], 1.28 fold enrichment (6-mer frequency, TF over GST control).
Turning to CCTTGT, the binding signal in assay [1] is 1.29 fold enrichment (6-mer frequency, TF over GST control); in assay [2], 1.05 fold enrichment (6-mer frequency, TF over GST control); in assay [3], 1.26 fold enrichment (6-mer frequency, TF over GST control); in assay [4], 1.37 fold enrichment (6-mer frequency, TF over GST control); in assay [5] it was 1.19 fold enrichment (6-mer frequency, TF over GST control); in assay [6], 1.52 fold enrichment (6-mer frequency, TF over GST control). For the same sequence, the binding signal is 1.31 fold enrichment (6-mer frequency, TF over GST control) in assay [7] and 1.06 fold enrichment (6-mer frequency, TF over GST control) in assay [8].
